Screening data from PubChem.
CYP2C9 inhib: inhibitors of human CYP2C9; P11712; CYP2C9 Supersomes, luciferin-H conversion, luminescence; inhibition, % at 5 µM; 96,000 tested, 20% active; AID 777;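 active means blocking of liver enzyme CYP2C9 beyond about 50% at 5 µM, limit read from the data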
CYP2C19 inhib: blocks human cytochrome P450 2C19; P33261; CYP2C19 Supersomes, luciferin-H EGE luminescence, 30 min; inhibition, % at 5 µM; 96,000 tested, 21% active; AID 778;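 active means CYP2C19 inhibition above a set limit at 5 µM in the primary screen, cut at about 50% in these data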;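 further: plate controls were negative control wells for no effect and 2.5 mM tranylcypromine positive control for full effect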
CYP2C9 activ: increases human cytochrome P450 2C9 activity. activation factor at 5 µM. recombinant CYP2C9, luciferin-H conversion, luminescence; stronger effect = higher value; factor 1 = untreated enzyme, 0 = blocked. P11712. 96,000 tested, 1.4% active. AID 1024;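 active means activation factor of 2 or more for CYP2C9 at a 5 µM dose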;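 further: 0 = sulfaphenazole-blocked wells and 1 = vehicle-only wells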
CYP2C19 activ: activators of human cytochrome P450 2C19 | activation factor at 5 µM | recombinant CYP2C19, luciferin-H EGE luminescence; stronger effect = higher value; 0 = fully inhibited enzyme, 1 = untreated enzyme | AID 1025 | 96,000 tested, under 10 active;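 active means activation factor of at least 2 at 5 µM in the primary screen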;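 further: 0 = wells with 2.5 mM tranylcypromine and 1 = vehicle-only wells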
PLAP act: activates human placental alkaline phosphatase | P05187 | purified PLAP enzyme, luminescent substrate read-out; stronger effect = higher value | activation fold at 20 µM | 96,000 tested, 1.2% active; in the data active means activation fold above about 2
Target sequence (P05187 whole entry, looked up): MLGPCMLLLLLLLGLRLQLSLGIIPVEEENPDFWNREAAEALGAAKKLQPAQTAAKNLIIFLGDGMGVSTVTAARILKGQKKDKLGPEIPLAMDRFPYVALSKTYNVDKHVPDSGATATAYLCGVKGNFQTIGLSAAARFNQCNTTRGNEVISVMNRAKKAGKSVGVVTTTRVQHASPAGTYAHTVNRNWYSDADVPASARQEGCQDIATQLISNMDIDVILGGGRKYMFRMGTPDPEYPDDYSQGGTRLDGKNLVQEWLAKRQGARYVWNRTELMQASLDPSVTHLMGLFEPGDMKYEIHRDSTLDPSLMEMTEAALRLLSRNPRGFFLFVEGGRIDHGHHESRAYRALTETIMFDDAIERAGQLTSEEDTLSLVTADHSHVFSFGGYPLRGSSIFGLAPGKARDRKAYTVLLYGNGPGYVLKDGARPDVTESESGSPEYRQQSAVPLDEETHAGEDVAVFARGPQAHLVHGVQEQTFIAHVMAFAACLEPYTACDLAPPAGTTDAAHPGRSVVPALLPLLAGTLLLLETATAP
Numbers without * were called inactive. A selection: hits, their analogues and other compounds. The true share with any hit is near 31%.

SMILES	CYP2C9 inhib	CYP2C19 inhib	CYP2C9 activ	CYP2C19 activ	PLAP act
CCOC(=O)/C(=N/Nc1ccc(Cl)cc1)S(=O)(=O)c1ccc(Cl)cc1	9	8	0.9	0.9	1
CCn1nnnc1Oc1ccc(Cl)cc1	-3	36	1	0.6	1
CCOC(=O)N1CCN(Cc2cc(=O)oc3ccc4ccccc4c23)CC1	10	33	0.9	0.7	1.1
O=C(CCC1CCCCC1)Nc1ccc(S(=O)(=O)Nc2nccs2)cc1	63*	45	0.4	0.5	1.2
Cc1cccc(/C(N)=N/OC(=O)CCc2ccccc2)c1	54*	21	0.5	0.8	0.9
COc1ccc(CC(=O)Nc2ccc3c(c2)CCC3)cc1OC	-35	81*	1.3	0.2	2.1*
CCCCn1c(=O)n(CC(=O)Nc2ccc(OC)c(Cl)c2)c(=O)c2c1nc(CO)n2CCC	90*	79*	0.1	0.2	0.9
Cc1ccc(S(=O)(=O)/N=c2\sccn2C)cc1	-122	21	2.2*	0.8	1
CCOC(=O)CN1N=C(/C=C/c2ccc(OC)cc2)CCC1=O	-8	-4	1.1	1	1
C=C(C)CSc1nc(C)c(Cc2ccccc2)c(=O)[nH]1	23	49	0.8	0.5	1.1
CCOC(=O)c1nnn(-c2nonc2N)c1-c1ccc(C)cc1	30	40	0.7	0.6	1.1
COc1cccc(C(=O)Nc2cc(C)ccc2NC(=O)COc2ccccc2)c1	12	-11	0.9	1.1	1
CC(NC(=O)c1ccccc1Cl)C(=O)O (stereo not given)	12	-8	0.9	1.1	1.2
CCc1nnc(NC(=O)CSc2nccn2-c2cccc(C)c2)s1	30	16	0.7	0.8	1.3
CSCC[C@H](NC(=O)OC(C)(C)C)C(=O)N1CCC(C(=O)N[C@H](C(=O)O)C(C)C)CC1	-5	-1	1	1	1.4
Cc1cc(CN2CCN(CCC#N)CC2)c(O)c(C2(C)CCCCC2)c1	20	14	0.8	0.9	1.2
Cc1ccc(O)c(-c2cc(-c3cccc(F)c3)n[nH]2)c1	69*	33	0.3	0.7	1.8
Cc1ccc(C2C(C(=O)c3sc(C)nc3C)=C(O)C(=O)N2CCN2CCOCC2)o1 (stereo not given)	22	-3	0.8	1	1.4
Cc1cc(C(=O)CSc2nnc(C3COc4ccccc4O3)n2C)c(C)n1-c1ccc(F)cc1 (stereo not given)	50*	49	0.5	0.5	1.2
COC(=O)c1c(C)[nH]c(C)c1-c1ccccc1	27	60*	0.7	0.4	1
COc1cc(C(=O)Nc2cc(C(F)(F)F)ccc2Cl)cc(OC)c1OC	20	12	0.8	0.9	0.9
Cc1nnc(N(Cc2ccco2)C(=O)c2cccc(C#N)c2)s1	27	48	0.7	0.5	0.9
c1ccc(OCc2nc(-c3ccccc3)no2)cc1	37	72*	0.6	0.3	0.8
CCCCC(CCC(=O)Nc1nccs1)C(=O)O (stereo not given)	2	7	1	0.9	0.9
CCn1c(=N)n(CC(O)COc2cccc(C)c2)c2ccccc21 (stereo not given)	-14	13	1.1	0.9	1
SMILES	CYP2C9 inhib	CYP2C19 inhib	CYP2C9 activ	CYP2C19 activ	PLAP act
COc1ccccc1NC(=S)NC(=O)c1ccc(-c2ccc(Cl)cc2)o1	-54	8	1.5	0.9	1
COc1ccc(CCNC(=O)CSc2nnc(Cc3csc(N)n3)n2C)cc1OC	51*	-13	0.5	1.1	1
Cc1ccc(-n2ncc(C(=O)NCc3ccc4c(c3)OCO4)c2NC(=O)c2ccco2)cc1C	87*	64*	0.1	0.4	1.4
Cc1cccc(NC(=O)CNc2cc(C)ccc2C)c1	26	84*	0.7	0.2	1.1
O=C(c1ccc(F)cc1)N1CCC(O)(c2cccnc2)CC1	22	69*	0.8	0.3	1
COc1ccc(C2CC(c3cccc(OC)c3)n3nc(N)nc3N2)cc1 (stereo not given)	9	13	0.9	0.9	0.9
Cc1cc(C)c(C)c(S(=O)(=O)Nc2ccc(OCC(=O)O)cc2)c1C	76*	-8	0.2	1.1	1
c1ccc(CCn2nnnc2CN2CCc3ccccc32)cc1	86*	98*	0.1	0	1.3
O=C(O)CSC1CC(=O)N(c2ccc(Cl)c(Cl)c2)C1=O (stereo not given)	33	64*	0.7	0.4	1.1
CCCC(=O)Nc1ccc(C(=O)NNC(=O)c2ccco2)cc1	20	24	0.8	0.8	1
Cc1ccnc(SCC(=O)N2CCC(C(N)=O)CC2)n1	-8	-1	1.1	1	1.1
O=C(CCSCCC(=O)NCCN1CCOCC1)NCCN1CCOCC1	84*	-7	0.2	1.1	1.4
CC12CC3CC(C)(C1)CC(C(=O)NC1=NCCS1)(C3)C2	-9	58*	1.1	0.4	1
Cc1cc(C2=CC(C)(c3cc(C)oc3C)Nc3nc(C(F)(F)F)nn32)c(C)o1 (stereo not given)	87*	41	0.1	0.6	1.6
CCOc1cc(NS(=O)(=O)c2ccc(NC(C)=O)cc2)c(OCC)cc1NC(=O)C(C)C	40	-5	0.6	1.1	0.9
O=C(NCc1ccccc1)c1csc2c1CCCCC2	-304	35	4*	0.6	0.9
COc1ccc(OC)c(N(CC(=O)NCCSc2ccccc2)S(C)(=O)=O)c1	90*	94*	0.1	0.1	1.5
C/C(=C1/SC(N2CCOCC2)=NC1=O)c1ccc(Br)cc1	20	4	0.8	1	1
CCOC(=O)c1c(-c2ccccc2)nc2cc(C)ccn12	12	28	0.9	0.7	1
CC(C)OP(C)(=O)CN1CCN(CP(C)(=O)OC(C)C)CC1 (stereo not given)	8	-1	0.9	1	1.1
CN(c1ccccc1C(=O)O)S(C)(=O)=O	-11	-5	1.1	1	1.1
CCN1C(=O)C(O)(CC(=O)c2ccc3c(c2)OCCO3)c2ccccc21 (stereo not given)	17	67*	0.8	0.3	1.3
CC(=O)N(CCC(c1ccccc1)c1ccco1)Cc1cccs1 (stereo not given)	43	32	0.6	0.7	1.4
O=C(c1cccs1)c1coc2ccc(O)c(CN(CCO)CCO)c12	0	26	1	0.7	2.4*
O=C(NCCN1CCOCC1)Nc1ccc(Cl)cc1Cl	-6	6	1.1	0.9	0.9
COc1cc(C(=O)Nc2ccc(S(=O)(=O)N3CCc4ccccc43)cc2)cc(OC)c1OC	91*	50	0.1	0.5	1.6
COc1ccc(C)cc1NC(=O)c1nnn(Cc2cc(C)ccc2C)c1N	-142	17	2.4*	0.8	0.9
